Values joined by “and” are separate entries in the source; they are usually repeats but may differ in a detail not shown here. Equal values may be shown once. Active and inactive are the calls of the source.
Tests used:
[1] = binders of probe aFSTL3 on microarray, primary screen, stem cell growth factor project, biochemical, small-molecule microarray, fluorescence 635/667 (AID 1064); conditions: higher = more signal;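 also: measures binding of the biotinylated anti-FSTL3 antibody to printed compounds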
[2] = binders from COS7 lysate, DM2A8 probe, primary screen, torsin A project, cell lysate, small-molecule microarray, fluorescence 635/667 (AID 1065); conditions: higher = more signal, COS7 lysate expressing mutant human TOR1A
[3] = binders of probe aFGF2 on microarray, primary screen, stem cell growth factor project, biochemical, small-molecule microarray, fluorescence 635/667 (AID 1067); conditions: higher = more signal;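 also: measures binding of biotinylated aFGF2 protein to printed compounds on slides; z-score merges feature fluorescence and signal-to-noise across triplicate slides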
[4] = binders of probe aFGF10 on microarray, primary screen, stem cell growth factor project, biochemical, small-molecule microarray, fluorescence 635/667 (AID 1071); conditions: higher = more signal;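 also: score merges 667 nm spot intensity and signal to noise from triplicate slides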
[5] = target: Neurogenic locus notch homolog protein 2 (Homo sapiens) (UniProt Q04721); test: Notch2 binders on small-molecule microarrays, primary screen, biochemical, small-molecule microarray, 635 nm fluorescence, stem cell growth factors (AID 1073); conditions: Notch2 binding, higher = more signal
[6] = target: Pro-neuregulin-1, membrane-bound isoform (Homo sapiens) (UniProt Q02297); test: NRG1 binders on small-molecule microarrays, primary screen, psychiatric disease protein project, biochemical, small-molecule microarray, fluorescence 635/667 (AID 1075); conditions: NRG1 binding, 635 nm fluorescence, higher = more signal;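 also: score combines 667 nm spot fluorescence with signal to noise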
[7] = system: Neuregulin-1 EGF-like domain; test: binders of neuregulin-1 EGF-like domain, primary screen, biochemical, small-molecule microarray, 635 nm fluorescence (AID 1081); conditions: small-molecule microarray binding, higher = more signal;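 also: binding of the protein to compounds printed on small-molecule microarray slides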
[8] = FRG1 promoter luciferase signal modulators, primary screen, FRG1 inhibition for FSHD, cell-based, C2C12 myotubes, firefly/Renilla luciferase, luminescence (AID 1084); conditions: higher = more signal, called active from +8 up or from −8 down
[9] = binders of probe aFST on microarray, primary screen, stem cell growth factor project, biochemical, small-molecule microarray, fluorescence 635/667 (AID 1086); conditions: higher = more signal;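 also: score merges 667 nm fluorescence with signal-to-noise of each printed compound spot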
[10] = binders of probe aHhip on microarray, primary screen, stem cell growth factor project, biochemical, small-molecule microarray, fluorescence 635/667 (AID 1087); conditions: higher = more signal;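 also: score merges spot fluorescence at 667nm with spot signal to noise ratio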

Chain of Pro-neuregulin-1, membrane-bound isoform (Homo sapiens) (Q02297 whole entry, looked up, the tested form may be a part, canonical isoform): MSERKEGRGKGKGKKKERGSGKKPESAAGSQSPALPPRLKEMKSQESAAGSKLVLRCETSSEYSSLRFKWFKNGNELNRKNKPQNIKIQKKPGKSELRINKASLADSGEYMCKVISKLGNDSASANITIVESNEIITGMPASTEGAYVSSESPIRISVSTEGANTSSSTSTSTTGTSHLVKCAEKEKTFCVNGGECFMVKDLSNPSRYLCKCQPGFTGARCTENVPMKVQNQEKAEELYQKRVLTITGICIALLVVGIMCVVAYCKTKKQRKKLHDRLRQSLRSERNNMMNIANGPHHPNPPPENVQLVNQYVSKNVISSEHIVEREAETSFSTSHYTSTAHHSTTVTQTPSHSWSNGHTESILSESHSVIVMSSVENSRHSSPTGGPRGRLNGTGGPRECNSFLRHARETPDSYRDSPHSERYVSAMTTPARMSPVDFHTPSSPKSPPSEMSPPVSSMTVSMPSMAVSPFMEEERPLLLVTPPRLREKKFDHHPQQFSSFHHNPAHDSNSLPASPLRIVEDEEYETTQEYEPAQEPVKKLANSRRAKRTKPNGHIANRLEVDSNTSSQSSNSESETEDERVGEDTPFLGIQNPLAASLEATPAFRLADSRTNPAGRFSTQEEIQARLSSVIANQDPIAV
Chain of Neurogenic locus notch homolog protein 2 (Homo sapiens) (Q04721 whole entry, looked up, canonical isoform): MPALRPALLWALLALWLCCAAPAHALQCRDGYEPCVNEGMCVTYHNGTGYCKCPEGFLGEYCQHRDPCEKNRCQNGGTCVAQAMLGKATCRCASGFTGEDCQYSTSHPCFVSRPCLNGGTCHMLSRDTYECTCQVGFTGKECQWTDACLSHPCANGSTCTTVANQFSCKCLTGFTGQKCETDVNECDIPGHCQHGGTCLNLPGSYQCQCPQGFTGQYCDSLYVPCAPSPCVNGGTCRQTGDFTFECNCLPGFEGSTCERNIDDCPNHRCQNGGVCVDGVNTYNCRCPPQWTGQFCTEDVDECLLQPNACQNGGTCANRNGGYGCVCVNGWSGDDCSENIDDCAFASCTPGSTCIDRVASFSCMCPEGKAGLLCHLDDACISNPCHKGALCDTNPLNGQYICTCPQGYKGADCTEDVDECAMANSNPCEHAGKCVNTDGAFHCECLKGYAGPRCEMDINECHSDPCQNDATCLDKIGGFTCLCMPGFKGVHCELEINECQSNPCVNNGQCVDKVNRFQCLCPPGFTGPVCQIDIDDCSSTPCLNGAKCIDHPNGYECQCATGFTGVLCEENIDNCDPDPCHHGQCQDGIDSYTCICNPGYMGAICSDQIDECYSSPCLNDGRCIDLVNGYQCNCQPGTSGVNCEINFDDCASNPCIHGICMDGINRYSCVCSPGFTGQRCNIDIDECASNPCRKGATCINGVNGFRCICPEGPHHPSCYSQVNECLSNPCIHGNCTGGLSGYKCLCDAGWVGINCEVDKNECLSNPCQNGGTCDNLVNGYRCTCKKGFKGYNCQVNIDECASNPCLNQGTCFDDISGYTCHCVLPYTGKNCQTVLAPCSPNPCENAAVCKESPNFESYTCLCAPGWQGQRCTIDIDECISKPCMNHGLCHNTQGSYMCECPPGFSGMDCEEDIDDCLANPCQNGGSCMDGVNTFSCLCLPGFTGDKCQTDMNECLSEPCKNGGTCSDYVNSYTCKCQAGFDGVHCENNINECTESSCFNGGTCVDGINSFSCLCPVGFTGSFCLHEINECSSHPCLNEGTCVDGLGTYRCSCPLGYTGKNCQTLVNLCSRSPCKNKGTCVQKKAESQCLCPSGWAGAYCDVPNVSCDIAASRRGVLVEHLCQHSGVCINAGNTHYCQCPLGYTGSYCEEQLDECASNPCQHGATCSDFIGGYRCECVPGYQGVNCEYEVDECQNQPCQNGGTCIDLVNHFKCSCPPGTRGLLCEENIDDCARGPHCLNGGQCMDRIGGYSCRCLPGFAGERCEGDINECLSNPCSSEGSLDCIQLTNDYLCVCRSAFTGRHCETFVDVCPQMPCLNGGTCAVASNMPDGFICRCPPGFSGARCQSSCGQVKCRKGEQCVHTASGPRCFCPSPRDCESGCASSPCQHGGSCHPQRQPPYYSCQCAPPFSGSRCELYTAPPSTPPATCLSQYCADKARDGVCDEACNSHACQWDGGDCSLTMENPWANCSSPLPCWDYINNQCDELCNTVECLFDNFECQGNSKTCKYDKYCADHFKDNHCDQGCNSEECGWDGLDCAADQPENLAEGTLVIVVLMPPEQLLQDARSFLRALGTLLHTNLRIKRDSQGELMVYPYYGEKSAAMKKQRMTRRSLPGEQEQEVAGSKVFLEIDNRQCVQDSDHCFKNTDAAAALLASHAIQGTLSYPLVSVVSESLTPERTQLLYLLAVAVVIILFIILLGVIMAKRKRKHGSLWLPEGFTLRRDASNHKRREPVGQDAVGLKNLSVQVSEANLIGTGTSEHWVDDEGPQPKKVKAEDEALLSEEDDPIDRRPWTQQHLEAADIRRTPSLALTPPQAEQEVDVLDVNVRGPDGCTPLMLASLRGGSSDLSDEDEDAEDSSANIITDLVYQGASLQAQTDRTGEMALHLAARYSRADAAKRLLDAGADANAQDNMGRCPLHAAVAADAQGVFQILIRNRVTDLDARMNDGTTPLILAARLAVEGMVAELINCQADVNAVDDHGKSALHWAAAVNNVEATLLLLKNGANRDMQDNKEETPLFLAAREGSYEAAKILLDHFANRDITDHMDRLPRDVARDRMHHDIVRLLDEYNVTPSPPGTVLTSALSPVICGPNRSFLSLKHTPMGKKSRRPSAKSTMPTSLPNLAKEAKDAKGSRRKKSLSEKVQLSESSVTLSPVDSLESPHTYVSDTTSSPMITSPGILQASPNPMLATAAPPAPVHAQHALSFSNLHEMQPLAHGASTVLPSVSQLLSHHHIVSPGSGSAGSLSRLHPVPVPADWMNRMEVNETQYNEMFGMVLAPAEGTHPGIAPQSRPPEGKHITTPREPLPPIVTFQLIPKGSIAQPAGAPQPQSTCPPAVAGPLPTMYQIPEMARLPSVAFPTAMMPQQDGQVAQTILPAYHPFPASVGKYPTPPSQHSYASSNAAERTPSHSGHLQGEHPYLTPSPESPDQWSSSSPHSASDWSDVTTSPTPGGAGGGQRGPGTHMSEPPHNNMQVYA

SMILES	composite z-score [1]	composite z-score [2]	composite z-score [3]	composite z-score [4]	composite z-score [5]	composite z-score [6]	composite z-score [7]	z-score [8]	composite z-score [9]	composite z-score [10]
O=C1NC(=O)C2C1C=CC(C(O)c1ccc([N+](=O)[O-])cc1)N2Nc1ccc(Cl)cc1Cl (stereo not given)	0.396 and 1.04	0.0888 and 1.29	-0.0044 and 0.115	0.694 and 0.322	1.13 and 0.991	1.18 and 1.78	0.939 and 1.21	0.0748 (inactive) and -0.358 (inactive)	0.848 and 1.54	-0.226 and -0.236
C=CCN(C(=O)C1N(CCOCCO)C(=O)C2C(C(=O)O)C3C=CC21O3)C(C)(C)C (stereo not given)	0.977 and 0.412	-0.768 and -0.863	-0.25 and -0.262	-1.82 and -1.11	-2.44 and -1.36	-0.774 and -0.717	-0.643 and -0.383	0.97 (inactive) and -0.383 (inactive)	-1.09 and -1.91	-0.175 and 0.0156
CC(C)[Si]1(C(C)C)OCc2cc(CCCc3cc4c(c(CCc5ccccc5)n3)[Si](C(C)C)(C(C)C)OC4)nc(CCc3ccccc3)c21	-0.0088 and -0.516	0.0696 and 0.445	-0.105 and -0.12	-0.841 and 0.402	-0.0702 and 0.469	-0.429 and -0.0826	-0.688 and 0.277	-0.712 (inactive) and 0.124 (inactive)	-0.0006 and 0.0171	0.141 and 0.065
C=CCN(C(=O)C(c1cccs1)N(C(=O)/C=C\C(=O)O)c1ccc(CCO)cc1)c1ccc(OC)cc1 (stereo not given)	0.862 and 1.92	-0.812 and -1.02	-0.236 and -0.312	-1.73 and -1.74	-1.21 and -2.49	0.017 and -1.66	0.877 and -1.46	0.253 (inactive) and 0.243 (inactive)	-0.889 and -1.13	-0.134 and -0.204
C[C@@H]1CC[C@H]2C(=O)NC[C@@H](O)CN2[C@H]1c1ccc(Br)cc1	-0.194 and -0.181	0.332 and 0.0997	-0.116 and -0.134	0.23 and 0.0389	-0.556 and -0.244	0.229 and -0.138	0.693 and 0.72	0.674 (inactive) and -0.078 (inactive)	-0.304 and 0.127	-0.3 and -0.134
COCn1c2ccccc2c2nnc(C(C)=O)nc21	-0.401 and -0.253	0.416 and -0.0491	-0.108 and -0.112	0.111 and 0.226	-0.0995 and 0.194	-0.325 and -0.146	-0.29 and -0.548	0.51 (inactive) and 0.697 (inactive)	0.252 and -0.0637	-0.0994 and 0.0515
C=CCN(Cc1ccccc1)C(=O)C1N(c2ccc(CCO)cc2)C(=O)C2C(C(=O)O)C3C=CC21O3 (stereo not given)	1.72 and 0.902	-0.723 and -0.963	-0.194 and -0.19	-0.362 and -0.749	-2.7 and -2.66	0.191 and -0.96	0.161 and -0.559	2.4 (inactive) and 1.24 (inactive)	-1.44 and -0.907	-0.0994 and -0.431
C[C@@H](ON=C1[C@H]2CCn3c(=O)n(-c4ccccc4)c(=O)n3[C@H]2[C@H](O)[C@@H]2O[C@H]12)c1cn([C@H](CO)Cc2ccccc2)nn1	-0.289	0.316	-0.113	0.449	0.308	0.11	0.536	0.887 (inactive)	0.0701	-0.64

Source: PubChem BioAssay
